# The entries come from a sample that favours hits as a whole.
# Dicer inh: human Dicer pre-microRNA cleavage inhibition. 47,000 tested, 6% active. cat-ELCCA pre-miR-21 Dicer processing, chemiluminescence; stronger effect = higher value. z-score at 25 µM. Q9UPY3. AID 1347074; in the data active means z-score above about 3, passing the limit was not always enough;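 further: plate controls were vehicle for no effect and no enzyme for full effect; higher signal means more uncleaved substrate so more Dicer inhibition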
# Target sequence (Q9UPY3 whole entry, looked up): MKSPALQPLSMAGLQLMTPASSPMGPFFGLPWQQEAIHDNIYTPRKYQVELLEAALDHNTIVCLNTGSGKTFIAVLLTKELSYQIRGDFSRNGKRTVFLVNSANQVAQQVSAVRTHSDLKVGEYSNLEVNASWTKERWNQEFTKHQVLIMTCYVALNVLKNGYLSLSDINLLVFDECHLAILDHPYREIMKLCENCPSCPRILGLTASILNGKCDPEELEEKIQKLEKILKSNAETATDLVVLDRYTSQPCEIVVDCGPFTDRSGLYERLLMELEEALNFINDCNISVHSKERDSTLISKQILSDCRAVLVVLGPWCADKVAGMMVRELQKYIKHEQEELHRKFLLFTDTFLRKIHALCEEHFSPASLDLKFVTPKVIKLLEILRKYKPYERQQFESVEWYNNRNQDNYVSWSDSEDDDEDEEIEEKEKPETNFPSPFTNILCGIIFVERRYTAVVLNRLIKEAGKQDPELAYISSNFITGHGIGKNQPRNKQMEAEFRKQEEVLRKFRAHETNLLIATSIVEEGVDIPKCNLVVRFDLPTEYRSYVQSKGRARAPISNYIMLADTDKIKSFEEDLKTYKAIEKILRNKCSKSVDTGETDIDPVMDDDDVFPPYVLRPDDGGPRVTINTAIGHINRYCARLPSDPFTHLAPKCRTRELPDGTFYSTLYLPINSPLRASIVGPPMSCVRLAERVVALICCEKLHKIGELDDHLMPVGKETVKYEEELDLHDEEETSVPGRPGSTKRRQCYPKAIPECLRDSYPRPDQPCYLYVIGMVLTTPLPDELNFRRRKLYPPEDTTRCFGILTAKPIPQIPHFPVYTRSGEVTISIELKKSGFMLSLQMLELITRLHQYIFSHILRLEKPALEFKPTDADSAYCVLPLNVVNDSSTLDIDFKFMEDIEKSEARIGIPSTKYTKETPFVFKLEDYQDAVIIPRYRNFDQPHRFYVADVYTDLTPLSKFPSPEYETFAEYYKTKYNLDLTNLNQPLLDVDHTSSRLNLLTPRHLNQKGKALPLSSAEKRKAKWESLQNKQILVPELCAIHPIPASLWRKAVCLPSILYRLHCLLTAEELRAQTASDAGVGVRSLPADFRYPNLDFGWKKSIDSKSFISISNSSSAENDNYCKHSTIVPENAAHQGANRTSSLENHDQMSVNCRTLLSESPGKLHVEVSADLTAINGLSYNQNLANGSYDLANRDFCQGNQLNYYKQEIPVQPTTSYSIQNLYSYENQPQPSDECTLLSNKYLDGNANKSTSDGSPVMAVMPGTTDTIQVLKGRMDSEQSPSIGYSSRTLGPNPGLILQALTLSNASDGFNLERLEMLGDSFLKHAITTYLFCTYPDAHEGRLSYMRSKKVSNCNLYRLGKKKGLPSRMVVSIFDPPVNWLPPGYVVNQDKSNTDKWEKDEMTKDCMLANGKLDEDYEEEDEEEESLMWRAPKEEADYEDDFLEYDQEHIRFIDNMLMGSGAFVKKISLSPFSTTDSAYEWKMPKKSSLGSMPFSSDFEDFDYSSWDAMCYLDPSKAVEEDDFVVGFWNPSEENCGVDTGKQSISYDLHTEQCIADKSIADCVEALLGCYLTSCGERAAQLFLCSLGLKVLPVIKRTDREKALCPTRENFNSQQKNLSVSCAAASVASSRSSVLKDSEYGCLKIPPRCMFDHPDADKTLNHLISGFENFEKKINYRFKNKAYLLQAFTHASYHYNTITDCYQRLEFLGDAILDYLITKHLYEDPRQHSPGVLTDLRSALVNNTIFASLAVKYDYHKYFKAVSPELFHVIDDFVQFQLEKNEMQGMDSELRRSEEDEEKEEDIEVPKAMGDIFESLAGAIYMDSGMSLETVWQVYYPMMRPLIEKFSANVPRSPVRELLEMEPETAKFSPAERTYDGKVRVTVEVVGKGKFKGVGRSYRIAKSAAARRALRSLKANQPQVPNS
# The depositor's hits bear a star.
SMILES,Dicer inh
COc1cc2c(cc1OC)/C(=C/c1cc(OC)c(OC)c(OC)c1)C(=O)N2,1.67
Nc1ccc(-c2nc3cc(Cl)ccc3o2)cc1,3.19*
Cc1noc(C(F)(F)F)c1-c1nnc(-c2cccc(C(F)(F)F)c2)o1,1.79
COC(=O)c1c(C)oc2ccc(OC(=O)c3ccc(Br)cc3)cc12,1.61
CCCc1nnc(NC(=O)C(CC)Sc2nnc3c4ccccc4n(C)c3n2)s1 (centres undefined),3.14*
COc1ccc(-c2cc(C(F)(F)F)n3nc(C(N)=O)cc3n2)cc1OC,-0.73
COc1ccc(Cl)cc1NC(=O)NNC(=O)c1cc(C)n(C(C)(C)C)n1,1
O=C(Nc1ccc(Oc2cccc(C(F)(F)F)c2)nc1)Nc1cccs1,-0.38
O=C(NCc1cccs1)NCc1cccs1,-0.47
COC(=O)Cc1cc(=O)n(-c2nc3ccccc3[nH]2)[nH]1,4.62*
O=C(Nc1ccc(Cl)cc1O)c1ccco1,5.69*
O=c1c(=O)n2c(nn1CN1CCCCC1)sc1ccccc12,4.14*
OCC#CCSc1nnc(-c2cccc(Br)c2)o1,1.64
CCn1cc(C(=O)O)c(=O)c2cnc(N3CCN(C(=O)Nc4ccccc4)CC3)nc21,-0.82
CCOC(=O)c1cnn(-c2ccc(N)cc2)c1C(F)(F)F,0.63
O=C(Nc1ccccc1Oc1ccc(Cl)cc1Cl)c1ccc(F)cc1,0
COc1ccc(Oc2c(C)oc3cc(OC(=O)N4CCOCC4)ccc3c2=O)cc1,0.19
COc1cccc2c1OC(CCSC)N1N=C(c3cc(C)ccc3O)CC21 (centres undefined),-0.7
COC(=O)Cn1c(=O)oc2ccccc21,-0.07
COc1ccc2cccc3c2c1C=CC3=O,4.22*
CCOC(=O)c1cc2nc(Nc3ccc(OC)cc3)sc2s1,3.28*
NC(=S)Nc1ccccc1N1CCOCC1,-1.13
O=C(O)CSCC(=O)Nc1ccccn1,8.44
COc1cc(/C=N/n2cnc3c(sc(=S)n3C)c2=O)ccc1O,-1.73
COc1ccccc1C1N(c2ccccc2)OC(=O)N1c1ccccc1 (centres undefined),0.2
SMILES,Dicer inh
CCN(CC)Cc1cc(C(C)C)c(O)c(C(C)C)c1,4.14*
CCOC(=O)c1cc2c(c(CSc3ccc(C(F)(F)F)cn3)c1)OCOC2,0.46
C=Cc1c(S(C)(=O)=O)sc(C(=O)OCC)c1C,0.82
O=C1C2C3C=CC(C3)C2C(=O)N1c1nccs1 (centres undefined),0.34
Cn1cc(Br)c(NC(=O)/C=C\C(=O)O)n1,-1.78
COc1ccc(NS(=O)(=O)c2ccc3c(c2)OCCO3)c(OC)c1,-2.58
CCc1ccnc(NC(=O)NS(=O)(=O)c2ccc(C)cc2)c1,5.07*
COc1ccc(Br)c(C(=O)NN)c1,0
COc1ccc(Sc2ccc(C)cc2)c([N+](=O)[O-])c1,0.77
COc1ccc(-c2cc(-c3ccccc3)[nH]c(=O)c2C#N)cc1,-1.3
Cc1ccc(C)n1CCN1CCN(C(=O)CSc2nc3ccccc3nc2N2CCOCC2)CC1,3.05*
CCCCC(=O)N1c2ccccc2NC2=C(C(=O)CCC2)C1c1cccs1 (centres undefined),-0.59
CCc1c(O)nc(SCCN(CC)CC)[nH]c1=O,0
CCOc1ccc(N2CC(c3nc4ccccc4n3CC)CC2=O)cc1 (centres undefined),2.94
FC(F)(F)c1cc(-c2ccccc2)nc2ncnn12,-0.01
CCc1ccc(CNCc2ccc3c(c2)OCO3)cc1,1.59
Clc1ccc(CN2CCN(C3CCCCC3)CC2)cc1,-2.45
CCOC(=O)C1=NOC2C(=O)N(c3ccccc3)C(=O)C12 (centres undefined),1.13
CCCc1cnc(N2CCN(S(=O)(=O)c3sc4ccc(Cl)cc4c3C)CC2)nc1,-1.06
Cc1n[nH]c(C)c1Sc1ccc(Cl)cc1,-0.96
Cn1c(-c2ccc(F)cc2)cnc1NCc1cccc(Br)c1,2.84
Cc1ccc(-c2nnc3c4ccccc4c(C)nn23)cc1S(=O)(=O)NC(C)(C)CO,1.85
CCOc1cc(C(Nc2cc(C)ccn2)c2ccc3cccnc3c2O)ccc1OC (centres undefined),-0.73
Cc1ccc(-c2cc(=O)n(-c3nc4ccccc4[nH]3)[nH]2)cc1,-0.75
Cc1ccc(Nc2ncnc3ccccc23)c(C)c1,-0.49
SMILES,Dicer inh
COc1ccc(OCc2nnc3n2N=C(c2ccc(OC)cc2)CS3)cc1,5.17*
COc1ccc(/C=C/c2ccc(OC)cc2)cc1,3.15*
C=CCNC(=S)SCCN,-1.82
CC(C)S(=O)(=O)c1csc(C(=O)NNS(=O)(=O)c2ccc(Cl)cc2)c1-n1cccc1,-0.91
COC(=O)C1=C(C)NC2=C(C(=O)c3ccccc32)C1c1ccc(O)cc1 (centres undefined),1.57
Cc1nn2c(-c3cccc(NS(=O)(=O)c4ccc(Cl)cc4)c3)nnc2c2ccccc12,2.55
COc1cccc2c1OC(c1cccc(OC)c1OC)N1N=C(c3ccccc3O)CC21 (centres undefined),2.13
CCOC(=O)CSc1ccc(C(=O)N(Cc2ccc3c(c2)OCO3)c2ccc(F)cc2)cc1[N+](=O)[O-],-0.81
NN/C(N)=N/C(N)=Nc1ccccc1F,2.03
CCSCCOC(=O)C1=C(C)NC2=C(C(=O)CC(c3ccccc3)C2)C1c1ccc(N(C)C)cc1 (centres undefined),1.6
O=C(Cn1ccc(C(F)(F)F)n1)Nc1ccc(Cl)cc1,-0.82
COc1cccc(-c2coc3cc4oc(=O)c5ccccc5c4cc23)c1,-0.39
CCS(=O)(=O)N1CCN(Cc2cc(Br)ccc2O)CC1,4.87*
O=c1[nH]c2ccc(S(=O)(=O)NCCc3ccc(F)cc3)cc2[nH]1,1.93
COc1ccc(C(=O)/C(C#N)=N/Nc2cccc(Cl)c2Cl)cc1,8.26*
Cc1ccc(OC2=NS(=O)(=O)c3ccccc32)cc1,0.25
COc1ccc(C(=O)/C(C#N)=C/N=S(C)(=O)c2ccc(C(F)(F)F)cn2)cc1 (centres undefined),0.9
CCN(CC)CCOC(=O)c1ccc(N[C@@H]2O[C@H](CO)[C@@H](O)[C@H](O)[C@H]2O)cc1,-1.29

# Bioassay records from PubChem BioAssay.
